Screens (PubChem)
JMJD2A Tudor inh = JMJD2A Tudor domain (human) inhibition. AID 504339. Potency, µM (highest dose often 114 µM), for the others: at the highest dose activity change, negative = inhibition, usual class: inhibitors. AlphaScreen JMJD2A-Tudor / H3K4me3 peptide binding. 4.4% of 390,000 active; note: % is set by controls: 0 for no effect and ±100 for the full control effect; nearly all actives have a fitted effect of over 50% in size
G9a inh = blocks human histone lysine methyltransferase G9a | Q96KQ7 | Potency, µM (doses to about 102 µM), inactives show at the highest dose activity, negative = inhibition, usual class: inhibitors | 8.8% of 350,000 active | G9a H3K9 monomethylation, AlphaScreen, 2 h; note: % is set by controls: 0 for no effect and ±100 for the full control effect; nearly all actives have a fitted effect of over 75% in size
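Signal arises when biotinylated H3K9 peptide, once monomethylated, bridges streptavidin donor and antibody-captured acceptor beads. Enzyme at 20 nM was preincubated 15 min with test compounds; peptide 500 nM and SAM 20 uM then reacted for 2 h.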
BAZ2B block = blocks human BAZ2B. 4.4% of 360,000 active. AID 504333. Potency, µM (series often up to 114 µM), for inactives: top-dose activity change, negative = inhibition, most hits filed as inhibitors. Q9UIF8. AlphaScreen BAZ2B-H3K14Ac peptide displacement; note: % is set by controls: 0 for no effect and ±100 for the full control effect; nearly all actives have a fitted effect of over 60% in size
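Compounds, titrated to a top concentration of 110 uM, were incubated 30 min at room temperature with preformed BAZ2B/acetyl-K14 H3 peptide complex (50 nM each). Proximity signal was measured by AlphaScreen after 20 min with beads.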
GLS inhibitor = inhibitors of human glutaminase (GLS); 0.21% of 410,000 active; Potency, µM (series often up to 45.5 µM), inactives show at the top dose activity change, negative = inhibition, hits mostly inhibitors; GLS enzymatic activity, qHTS titration; note: % is set by controls: 0 for no effect and ±100 for the full control effect
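Glutamate formation by hKGA was monitored fluorometrically using coupled glutamate oxidase, HRP and Amplex Red. Substrate was added as 1 mM L-glutamine solution; incubation was 30 min at RT after an initial read.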
HP1b binding inh = inhibitors of HP1-beta chromodomain binding to methylated histone tails | AlphaScreen HP1-beta / biotin-H3K9me3 peptide binding | AID 540317 | Potency, µM (doses to about 114 µM), for inactives: top-dose activity change, negative = inhibition, hits mostly inhibitors | 0.56% of 390,000 active | P83916; note: nearly all actives have a fitted effect of over 70% in size
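HP1-beta protein (50 nM final) preincubated 30 min at room temperature with biotinylated H3(1-18)K9me3 peptide (50 nM) in PBS pH 7.4, 0.01% Tween-20, then compound added for 30 min. AlphaScreen streptavidin donor/nickel chelate acceptor beads (10 ug/mL final), 30 min dark, luminescence read.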
Numbers without * were called inactive; u = inconclusive; x = no result shown; [ ] = remark or other dose. Compounds with a hit are over-represented: about 10% of the library has one in this group of screens. Calls come from the whole dose curve; as a rule, active = well fitted curve in the direction sought with a large enough effect; inconclusive = small, poorly fitted or top-dose-only effect, or another doubt; inactive = no such curve, though single readings can be large; an effect the other way counts as inactive or inconclusive. Potency is the fitted concentration of half-maximal effect.

SMILES | JMJD2A Tudor inh | G9a inh | BAZ2B block | GLS inhibitor | HP1b binding inh
Nc1nonc1-n1nnc(C(=O)N/N=C/c2cccc(F)c2)c1-c1ccc2c(c1)OCO2 | 3.8% | 35.2% | -1.9% | -11.4% | 43.9%
CCC(N)(C(=O)O)c1ccc(C(=O)O)cc1 (stereo not given) | x | 20.6%[59 µM] | x | x | x
CN1CCN(Cc2nc3ccccc3c(=O)n2Cc2nc(-c3ccccc3F)cs2)CC1 | -22.1% | 35.5µM* | -28.8% | 0.4% | -6.8%
O=C(NCCc1ccccc1)C(=O)c1cn(CC(=O)N2CCCC2)c2ccccc12 | -5.8% | 28.0% | -23.5% | 5.4% | 23.6%
CC(C)(C)c1ccc(C(=O)NC(=S)N2CCOCC2)cc1 | -23.7% | -50.6% | -27.2% | 14.4% | 18.0%
CCc1ccc(N(C(=O)c2snc(C(N)=O)c2N)C(C(=O)NC2CCCC2)c2ccncc2)cc1 (stereo not given) | 1.4% | 12.8% | -11.2% | -4.2% | 17.4%
Cc1cccc(N=C2NC(=O)/C(=C/C=C/c3ccco3)S2)c1C | 39.8µM* | 17.8µM* | 22.4µM* | -4.1% | 44.7µM*
O=C(c1cc(-c2ccc(O)cc2)on1)N1CCN(c2ccc(F)cc2)CC1 | u | x | u | 9.0% | 9.2%
CCc1ccc(NC(=O)c2cc(C(C)=O)n3ccccc23)cc1 | -4.5% | 1.3%[59 µM] | -0.3% | -1.0% | 62.5%
Cc1cccc(-n2c3nc(=O)[nH]c(=O)c-3cc3cc([N+](=O)[O-])ccc32)c1 | -29.1% | 50.1µM* | 1.0% | 5.0% | 5.2%
COc1cc(C(=O)Nc2cc(S(=O)(=O)N3CCOCC3)ccc2N2CCOCC2)ccc1OC(F)F | -10.5% | x | x | 1.3% | 2.1%
COc1ccc2cc3c(N)c(C(=O)N4CCCC4)sc3nc2c1 | u | u | u | -19.1% | 32.8%
CCC(=O)NC(=S)Nc1cccc(NC(=O)c2ccccc2Cl)c1 | -6.2%[11.4 µM] | 17.8µM* | -1.1% | -11.5% | -0.7%
Oc1ccc(-c2nc(=S)[nH][nH]2)cc1 | 5.01µM* | 1.26µM* | -18.0% | -1.6% | -32.3%
COc1ccc(C(NC(=O)/C=C/c2ccco2)c2ccc(OC)cc2)cc1 | u | 8.91µM* | 50.1µM* | -2.2% | u
COc1cccc(NC(=S)N/N=C2/CCCCc3ccccc32)c1 | u | 39.8µM* | 39.8µM* | 11.3% | -29.3%
COc1ccc(S(=O)(=O)n2cnc3ccccc32)cc1 | 2.7% | x | -3.6% | 21.0% | 24.5%
CC(=O)N1CCc2cc(S(=O)(=O)CCC(=O)Nc3ccc(Cl)cc3F)ccc21 | -10.1% | 70.8µM* | -20.4% | -5.8% | 48.8%
CC(C)CC(=O)NC1(C(F)(F)F)C(=O)Nc2c1c(=O)[nH]c(=O)n2-c1ccccc1 (stereo not given) | -1.0% | 22.2%[59 µM] | -1.1% | -5.3% | 81.5%
Cc1cc(=S)cc(C)n1CCO | -16.0% | 12.6µM* | -7.2% | 6.1% | 12.8%
O=C(N/N=C/c1ccncc1)c1cccc(N/N=C/c2ccncc2)c1 | u | u | -21.0% | 4.6% | -5.9%
CCN(CC)c1ccc(NC(=O)CCCOc2cccc(C)c2)cc1 | 10µM* | 8.7% | 0.7% | -13.9% | u
CCOc1ccc(C(=O)Nc2ccc(N3CCCC3)cc2)cc1 | u | u | u | 22.2% | -27.8%
CC1CC(C)CN(c2nc(N(C)c3ccccc3)nc(N)c2[N+](=O)[O-])C1 (stereo not given) | 39.8µM* | 10µM* | u | -2.4% | -24.6%
Fc1ccc(-c2nc(-c3cccs3)[nH]c2-c2ccc(F)cc2)cc1 | u | u | 44.7µM* | 0.3% | -15.8%
SMILES | JMJD2A Tudor inh | G9a inh | BAZ2B block | GLS inhibitor | HP1b binding inh
Cc1cc(NC(=O)COC(=O)CSCc2ccc(Cl)c(Cl)c2)no1 | 11.8% | -21.5%[12.7 µM] | 10.6% | 16.7% | 71.1%
COc1ccc(S(=O)(=O)N2CCOCC2)cc1NC(=O)c1cccc(-n2cccc2)c1 | u | 28.2µM* | u | 74.3% | -24.6%
O=C(c1ccco1)N1CCN(S(=O)(=O)c2ccc(Br)cc2)CC1 | 5.0% | 11.6% | -1.2% | 0.1% | 42.3%
Cc1cc(=O)oc2cc(NC(=O)c3cccc(F)c3)ccc12 | -22.9% | 22.1% | 1.0% | 12.8% | 26.4%[57 µM]
COc1cc(C(=O)N=c2sc3ccccc3n2C)cc(OC)c1OC | 50.1µM* | 4.3% | -10.5% | -7.7% | 17.7%
Cc1cccc(N2CCN(c3nc(C)cc(C)c3C#N)CC2C)c1 (stereo not given) | -21.9% | x | u | 5.2% | 44.7%
CCOc1ccccc1Nc1nc(-c2ccc(C)cc2)c(CC(=O)O)s1 | -17.2% | 7.94µM* | -9.0% | -2.6% | 33.5%
